# Laboratory results from PubChem BioAssay (NCATS).
# A number with no mark means an inactive call. Records with an inconclusive call do not appear. Calls of active or inactive are those of the source. Unless noted, the call rests on the fitted dose curve; in most records, active means well fitted curve in the direction sought with a large enough effect; inconclusive means small, poorly fitted or top-dose-only effect, or another doubt; inactive means no such curve, though single readings can be large; an effect the other way counts as inactive or inconclusive.
# System: not listed separately
# Test: qHTS Assay for Identification of Small Molecule Agonists for Hypoxia Response Element Signaling Pathway (AID 914; active means well fitted activation curve with a large enough effect in the signal ratio, with a control signal flat, not every such curve was filed as active; the % refers to the signal ratio; further: % of control where 0% means no effect)
# Conditions: ME-180 (cervical carcinoma) HRE-bla reporter, beta-lactamase ratio, CoCl2, 17 h; active compounds read high
# How it was run: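 HRE-bla ME-180 cells with beta-lactamase reporter under hypoxia response element, compounds with EC50 CoCl2 for 17 hours at 37 C. CCF4 substrate, 460nm/530nm emission ratio gave %Activity; AC50 from titration series.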
row,SMILES,activation
1,O=P1(NCCCl)OCCCN1CCCl (centres undefined),-2.35%
2,CCCC(C)(COC(N)=O)COC(=O)NC(C)C (centres undefined),-37.8%
3,c1ccc(C2CC2)c(OCC2=NCCN2)c1,8.99%

# System: not listed separately
# Test: qHTS Assay for Identification of Small Molecule Agonists for Thrombopoietin (TPO) Signaling Pathway (AID 917); further: on the % scale 0 is the no-effect control and ±100 the full control effect
# Conditions: TPO signaling pathway reporter cells, agonist qHTS; series mostly up to 38.5 µM; activity, positive = activation: at the top concentration
# How it was run: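 Ba/F3 (mouse) + hTPO receptor + GpIIb-promoter luciferase; IL-3 withdrawn overnight; compound + 26 pM TPO (EC50), 24 hrs, 37 C, 5% CO2; Steadylite luminescence, 10 min RT.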
SMILES,"activity, positive = activation",outcome
CCCC(C)(COC(N)=O)COC(=O)NC(C)C (centres undefined),-13.4%,
Cc1ncc(CNC(=O)N(CCCl)N=O)c(N)n1,3.73%,
N[C@@H]1C[C@H]1c1ccccc1,-25.6%,
O=c1[nH]c2ccccc2n1CCCN1CCC(n2c(=O)[nH]c3cc(Cl)ccc32)CC1,-9.85%,
Cc1ccc(S(=O)(=O)N[C@@H](CCCCN)C(=O)CCl)cc1,-8.06%,
Nc1ccncc1,-2.11%,
Cc1cccc(C)c1NC1=NCCCS1,1.45%,
COc1ccccc1N1CCNCC1,-12.4%,
CCCN1CCC[C@@H]2Cc3[nH]ncc3C[C@H]21,,inactive
NN=C(N)N,,inactive
CCCN1CCC[C@@H]2Cc3nc(N)ncc3C[C@H]21,-13.2%,
NCC(CC(=O)O)c1ccc(Cl)cc1 (centres undefined),-11.5%,

# System: not listed separately
# Test: qHTS Assay for Identification of Small Molecule Antagonists for Thrombopoietin (TPO) Signaling Pathway (AID 918); further: potency means the concentration at half of the fitted maximal effect; nearly all actives have a fitted effect of over 60% in size
# Conditions: TPO-dependent cell signaling reporter, antagonist mode
# How it was run: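 Inhibition read as reduced luciferase luminescence after 24 h at 37 C in IL-3-deprived Ba/F3 cells carrying human TPO receptor and GPIIb-promoter reporter, stimulated with 26 pM TPO (final, its EC50) alongside compound.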
row,SMILES,Potency
1,CN1C[C@H](CNC(=O)OCc2ccccc2)C[C@@H]2c3cccc4c3c(cn4C)C[C@H]21,10 µM (active)
2,O=c1[nH]c2ccccc2n1C1CCN(CCCC(c2ccc(F)cc2)c2ccc(F)cc2)CC1,10 µM (active)
3,COc1ccc(Cc2nccc3cc(OC)c(OC)cc23)cc1OC,12.6 µM (active)

# System: not listed separately
# Test: Cell Viability - LYMP2-001 (AID 921); further: nearly all actives have a fitted effect of over 70% in size; further: potency means the concentration at half of the fitted maximal effect;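 on activity change, negative = cytotoxic: 0% = DMSO only and full inhibition = tetraoctylammonium bromide control wells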
# Conditions: LYMP2-001 lymphoblastoid cell viability; series mostly up to 92.2 µM; activity change, negative = cytotoxic: at the top concentration
# How it was run: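 CellTiter-Glo luminescence (intracellular ATP) after 24 hr compound exposure at 37 C, 2500 lymphoblastoid cells/well in complete medium. AC50 fitted with standard Hill equation; tetraoctylammonium bromide positive control.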
SMILES,"activity change, negative = cytotoxic",Potency
CCCC(C)(COC(N)=O)COC(=O)NC(C)C (centres undefined),-28.3%,
NCC(O)c1ccc(O)cc1 (centres undefined),2.93%,
Oc1cccc2cccnc12,,6.31 µM (active)

# System: not listed separately
# Test: Confirmation and Secondary Assay for Modulators of Hemoglobin Beta Chain Splicing at IVS2 705 locus (AID 930);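 further: HeLa cells stably expressing the EGFP-705 splicing reporter; GFP fluorescence per well restored by corrected splicing of the IVS2-705 intron in EGFP; % of control where 0% means no effect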
# Conditions: HeLa EGFP-705 splicing reporter, GFP fluorescence, 48 h; series mostly up to 46.1 µM; activation: at the top concentration
# How it was run: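 HeLa cells stably carrying EGFP interrupted by mutant beta-globin intron 2 (IVS2-705) treated 2 days at 37C with compound; 500 nM antisense PNA as control. Correct splicing read as total peak GFP intensity per well by laser-scanning cytometry.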
row,SMILES,activation
1,CC(C)CC(N(C)C)C1(c2ccc(Cl)cc2)CCC1 (centres undefined),2.55%
2,O=c1[nH]c2ccccc2n1C1CCN(CCCC(c2ccc(F)cc2)c2ccc(F)cc2)CC1,0.182%
3,CC(C)(C)NCC(O)c1cc(Cl)c(N)c(Cl)c1 (centres undefined),0.0104%
4,COc1ccc(C(CN(C)C)C2(O)CCCCC2)cc1 (centres undefined),-1.09%
5,CC(C)=CC1C(C(=O)OCc2cccc(Oc3ccccc3)c2)C1(C)C (centres undefined),-0.802%
6,CCCC(C)(COC(N)=O)COC(=O)NC(C)C (centres undefined),-0.314%
7,Cc1ncc(CNC(=O)N(CCCl)N=O)c(N)n1,1.07%
8,Cc1ccc(-c2nc3ccc(C)cn3c2CC(=O)N(C)C)cc1,2.04%
9,CC[N+]1(C)CCCC(OC(=O)C(O)(c2ccccc2)c2ccccc2)C1 (centres undefined),-0.198%
10,CCC1(C2=NCCN2)Cc2ccccc2O1 (centres undefined),0.54% [at 38.3 µM]
11,O=c1[nH]c2ccccc2n1CCCN1CCC(n2c(=O)[nH]c3cc(Cl)ccc32)CC1,2.66%
12,CCC(COC(=O)c1cc(OC)c(OC)c(OC)c1)(c1ccccc1)N(C)C (centres undefined),-0.62%
13,COc1ccc(Cc2nccc3cc(OC)c(OC)cc23)cc1OC,-0.622%
14,Clc1ccc(COC(Cn2ccnc2)c2ccc(Cl)cc2Cl)cc1 (centres undefined),0.964%
15,O=[N+]([O-])c1cc([As](=O)(O)O)ccc1O,-0.776%
16,Nc1ccncc1,0.392%
17,NCC(O)c1ccc(O)cc1 (centres undefined),-1.64%
18,Cc1cccc(C)c1NC1=NCCCS1,2.17%
19,COc1ccccc1N1CCNCC1,1.4% [at 38.3 µM]
20,CC(C)=CCOc1c2occc2cc2ccc(=O)oc12,2.37%
21,NCCc1cc(O)c(O)cc1O,0.0855%
22,CC(CCc1ccccc1)NC(C)C(O)c1ccc(O)cc1 (centres undefined),0.591%
23,NN=C(N)N,0.252%
24,Oc1cccc2cccnc12,-0.678%
25,NCC(CC(=O)O)c1ccc(Cl)cc1 (centres undefined),0.462%
26,CC(=O)Nc1cc([As](=O)(O)O)ccc1O,-0.679%

# Biological target: Muscarinic acetylcholine receptor M1 (Rattus norvegicus) (UniProt P08482)
# Sequence (P08482 whole entry, looked up): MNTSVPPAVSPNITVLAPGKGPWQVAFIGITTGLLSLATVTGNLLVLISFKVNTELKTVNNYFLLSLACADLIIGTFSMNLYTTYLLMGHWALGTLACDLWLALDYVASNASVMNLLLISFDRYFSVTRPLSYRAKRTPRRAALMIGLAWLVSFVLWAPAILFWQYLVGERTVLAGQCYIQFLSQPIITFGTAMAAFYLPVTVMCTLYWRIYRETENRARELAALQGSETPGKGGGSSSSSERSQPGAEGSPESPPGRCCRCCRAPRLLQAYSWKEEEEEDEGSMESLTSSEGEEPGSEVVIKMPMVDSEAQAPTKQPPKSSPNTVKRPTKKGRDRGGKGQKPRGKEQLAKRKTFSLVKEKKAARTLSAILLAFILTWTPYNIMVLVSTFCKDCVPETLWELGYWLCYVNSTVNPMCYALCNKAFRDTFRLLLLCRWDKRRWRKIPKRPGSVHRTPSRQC
# Test: qHTS Assay for Antagonists of Acetylcholine Muscarinic M1 Receptor: Kinetic Measurement of Intracellular Calcium Response (AID 943);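 further: Fluo-4 calcium signal as peak divided by basal fluorescence over 4 min; nearly all actives have a fitted effect of over 75% in size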
# Conditions: M1-expressing cells, kinetic intracellular calcium fluorescence; series mostly up to 35.3 µM; activity change, negative = inhibition: at the top concentration
# How it was run: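 Antagonism measured as reduction of carbachol-evoked (EC80, 100 nM final) calcium flux in rat M1-CHO cells after 10 min compound exposure. Fluo-4 signal read kinetically; ratio of maximal to basal fluorescence.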
SMILES,"activity change, negative = inhibition",Potency
Cc1ccc(S(=O)(=O)N[C@@H](CCCCN)C(=O)CCl)cc1,-79.1%,
Nc1ccncc1,-21.8%,
COc1ccccc1N1CCNCC1,-30.7%,
CCCN1CCC[C@@H]2Cc3[nH]ncc3C[C@H]21,-43.1%,
NN=C(N)N,,inactive
O=c1c(O)c(-c2ccc(O)c(O)c2)oc2cc(O)cc(O)c12,11.8%,

# Biological target: Muscarinic acetylcholine receptor M1 (Rattus norvegicus) (UniProt P08482)
# Test: qHTS Assay for Antagonists of Acetylcholine Muscarinic M1 Receptor: Measurement of IP-One Response (AID 944); further: nearly all actives have a fitted effect of over 75% in size; further: potency means the concentration at half of the fitted maximal effect
# Conditions: CHO-M1 cells, IP-One HTRF, antagonist mode; series mostly up to 46.1 µM; activity change, negative = inhibition: at the top concentration
# How it was run: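 IP1 accumulation measured via TR-FRET between d2-IP1 and Eu-cryptate anti-IP1 antibody after carbachol (200 nM, EC80) stimulation for 30 min; rat M1-transfected CHO cells received compound 10 min before agonist.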
SMILES,Potency,"activity change, negative = inhibition"
CN1C[C@H](CNC(=O)OCc2ccccc2)C[C@@H]2c3cccc4c3c(cn4C)C[C@H]21,15.8 µM (active),
CCCC(C)(COC(N)=O)COC(=O)NC(C)C (centres undefined),,-25.1%
Cc1ncc(CNC(=O)N(CCCl)N=O)c(N)n1,,-120%
N[C@@H]1C[C@H]1c1ccccc1,,-21.4%
O=c1[nH]c2ccccc2n1CCCN1CCC(n2c(=O)[nH]c3cc(Cl)ccc32)CC1,14.1 µM (active),
Nc1ccncc1,,-16.5%
c1ccc(C2CC2)c(OCC2=NCCN2)c1,10 µM (active),
COc1ccccc1N1CCNCC1,,-44.7%
CCCN1CCC[C@@H]2Cc3[nH]ncc3C[C@H]21,inactive,
NN=C(N)N,inactive,
CCCN1CCC[C@@H]2Cc3nc(N)ncc3C[C@H]21,,-32.3%

# Biological target: Pyruvate kinase (Leishmania mexicana) (UniProt Q27686)
# Sequence (Q27686 2-499 E452W): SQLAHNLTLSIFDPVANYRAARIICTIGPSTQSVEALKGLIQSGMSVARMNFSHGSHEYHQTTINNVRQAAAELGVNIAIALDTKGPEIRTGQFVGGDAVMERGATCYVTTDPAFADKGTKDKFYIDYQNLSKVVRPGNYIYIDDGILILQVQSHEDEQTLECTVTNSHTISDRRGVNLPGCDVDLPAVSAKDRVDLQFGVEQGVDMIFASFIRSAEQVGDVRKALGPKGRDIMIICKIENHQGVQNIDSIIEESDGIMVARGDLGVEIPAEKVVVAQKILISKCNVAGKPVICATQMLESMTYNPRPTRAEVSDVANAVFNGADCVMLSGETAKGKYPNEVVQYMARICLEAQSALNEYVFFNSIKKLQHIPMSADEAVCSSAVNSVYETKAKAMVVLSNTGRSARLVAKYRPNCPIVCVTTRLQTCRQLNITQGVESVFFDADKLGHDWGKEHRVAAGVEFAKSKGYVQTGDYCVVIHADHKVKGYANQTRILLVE
# Test: qHTS Validation Assay for Inhibitors of Leishmania Mexicana Pyruvate Kinase (AID 945);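 further: 0% = DMSO only neutral control wells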
# Conditions: purified L. mexicana pyruvate kinase, enzyme activity, E451W mutant enzyme; series mostly up to 57.5 µM; activity change, negative = inhibition: at the top concentration
# How it was run: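 Eight-point qHTS titrations in triplicate, data normalized to DMSO neutral control. Reaction: 0.2 nM LmPYK E451W mutant, 0.5 mM PEP, 0.1 mM ADP, 7 mM MgCl2, pH 7.2, one hour at room temperature; luminescent ATP detection.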
SMILES,"activity change, negative = inhibition",outcome
CN1C[C@H](CNC(=O)OCc2ccccc2)C[C@@H]2c3cccc4c3c(cn4C)C[C@H]21,110%,
O=c1[nH]c2ccccc2n1C1CCN(CCCC(c2ccc(F)cc2)c2ccc(F)cc2)CC1,-9.53%,
CCCC(C)(COC(N)=O)COC(=O)NC(C)C (centres undefined),-12%,
Cc1ncc(CNC(=O)N(CCCl)N=O)c(N)n1,5.3%,
N[C@@H]1C[C@H]1c1ccccc1,4.04%,
O=c1[nH]c2ccccc2n1CCCN1CCC(n2c(=O)[nH]c3cc(Cl)ccc32)CC1,4.18%,
Cc1ccc(S(=O)(=O)N[C@@H](CCCCN)C(=O)CCl)cc1,-1.72%,
Nc1ccncc1,-3.52%,
Cc1cccc(C)c1NC1=NCCCS1,-2.54%,
c1ccc(C2CC2)c(OCC2=NCCN2)c1,4.1%,
COc1ccccc1N1CCNCC1,-9.13%,
CCCN1CCC[C@@H]2Cc3[nH]ncc3C[C@H]21,,inactive
NN=C(N)N,,inactive
CCCN1CCC[C@@H]2Cc3nc(N)ncc3C[C@H]21,-5.21%,
NCC(CC(=O)O)c1ccc(Cl)cc1 (centres undefined),-4.86%,
